Holding throughout (assay type): functional
The subject of assay [1] is Plasmodium falciparum. Put plainly: GSK_TCMDC: Inhibition of Plasmodium falciparum 3D7 in whole red blood cells, using parasite LDH activity as an index of growth. Test compounds present at 2uM.
The test system of assay [2] is Plasmodium falciparum. Put plainly: GSK_TCMDC: Inhibition of Plasmodium falciparum Dd2 in whole red blood cells, using parasite LDH activity as an index of growth. Test compounds present at 2uM.
In assay [3] the test system is HepG2. Put plainly: GSK_TCMDC: Percent inhibition of human HepG2 cell line. Test compounds present at 10uM.

For `Cc1cc(NCCC(=O)Nc2ccccc2)nc(NCCc2ccc(F)cc2)n1.O=C(O)C(F)(F)F`, the Inhibition (as a rule, the percentage by which the read-out fell short of the control) in assay [1] is 100%; in assay [2], 43%; in assay [3], 26%.

With `NS(=O)(=O)c1ccc(CNc2ccc3ncc(-c4ccc(Cl)cc4)n3n2)cc1`, the Inhibition in assay [1] was determined as 96%; in assay [2] it was 99%; in assay [3], 26%.

Take `CC1(C)CN(CCC2CCC(NC(=O)/C=C/c3ccc(F)cc3F)CC2)Cc2ccc(C#N)cc21.Cl` (stereo not drawn): the Inhibition in assay [1] stood at 88%; in assay [2], 77%; in assay [3], 39%.

With `Cc1cc(=NN=Cc2ccc(Cl)cc2)c2ccc(F)cc2[nH]1`, the results for the Inhibition in assay [1], in assay [2] and in assay [3] were 100%, 87% and 6%, respectively.

For the compound `O=C(/C=C/c1ccc(Cl)c(Cl)c1)NCCCCCN1CCCN(C(=O)Nc2cc(Cl)nc(Cl)c2)CC1`, the Inhibition is reported as 100% in assay [1], 3% in assay [2] and 8% in assay [3].

Regarding `COc1ccc2nccc(N3CCC(CCNCc4cc5c(cn4)OCCO5)CC3)c2c1.Cl`, the results for the Inhibition in assay [1], in assay [2] and in assay [3] were 100%, 99% and 26%, respectively.

`COc1c(CNCCCCCCNCc2cc(Cl)c3ccccc3c2OC)cc(Cl)c2ccccc12.CS(=O)(=O)O`: the Inhibition in assay [1] was 96%; in assay [2] it was 45%; in assay [3], 100%.

Turning to `O=c1cc(NCCCN(Cc2ccccc2)Cc2ccccc2)[nH]c2ccccc12`, the Inhibition in assay [1] was determined as 100%; in assay [2] it was 93%; in assay [3], 7%.

`CCCOc1ccc2ccccc2c1CNCCCCCCNCc1c(OCCC)ccc2ccccc12.CS(=O)(=O)O`: the Inhibition in assay [1] was determined as 94%; in assay [2], 90%; in assay [3] it was 100%.

On to `CN1CCN(CC(=O)Nc2ccc(-c3ccc(-c4nc5ccccc5[nH]4)cc3)cc2)CC1`, for which the Inhibition in assay [1] stood at 98%; in assay [2] it was 80%; in assay [3], 18%.

As to `Cc1ccc(NC(=O)c2ccc(C(=O)NC3CCN(CC4CCCCC4)CC3)cc2)cc1.O=C(O)C(F)(F)F`, the Inhibition in assay [1] amounted to 93%; in assay [2], 0%; in assay [3], 36%.

Consider `Cc1nn(CCOC(=O)NC(NCC2COc3ccccc3O2)C(Cl)(Cl)Cl)cc1[N+](=O)[O-]` (stereo not drawn), for which the Inhibition in assay [1] is listed as 99%; in assay [2], 99%; in assay [3], 0%.

Regarding `FC(F)(F)c1ccc2[nH]ccc(=NN=Cc3ccc(Cl)cc3)c2c1`, the Inhibition is given as 100% in assay [1], 53% in assay [2] and 5% in assay [3].

For the compound `CCN(CC)c1nc(N)c2c(N)nc3c(c2c1C#N)C(=O)CN3Cc1ccccc1`, the Inhibition was found to be 96% in assay [1], 96% in assay [2] and 26% in assay [3].

As to `Cc1ccccc1C1CCN(C2CCC(NC(=O)/C=C/c3ccc(OC(F)(F)F)cc3)CC2)CC1` (stereo not drawn), the Inhibition is recorded as 100% in assay [1], 67% in assay [2] and 96% in assay [3].

For the compound `CS(=O)(=O)c1cccc(-c2cnc3[nH]cc(-c4ccc(CCC(=O)O)cc4)c3c2)c1`, the Inhibition in assay [1] was 97%; in assay [2], 99%; in assay [3], 1%.

For the compound `COc1cccc(NC(=O)[C@H](C(C)C)n2c(=O)[nH]c3ccccc3c2=O)c1`, the Inhibition in assay [1] worked out at 100%; in assay [2], 100%; in assay [3], 0%.

As to `N#CC(c1ccc(F)cc1)c1ccc2c(C(F)(F)F)cc(C(F)(F)F)nc2n1` (stereo not drawn), the Inhibition in assay [1] was 97%; in assay [2], 89%; in assay [3] it was 9%.

As to `CCOc1cc(C)ccc1C1CCN(CCCCNC(=O)c2cccc(-c3ccc(C(F)(F)F)cc3)c2)CC1`, the Inhibition turned out to be 99% in assay [1], 55% in assay [2] and 39% in assay [3].

For the compound `O=C(Nc1ccc(Cl)cc1)Nc1nc2cc([N+](=O)[O-])ccc2[nH]1`, the Inhibition in assay [1] is recorded as 100%; in assay [2] it was 6%; in assay [3] it was 0%.

Consider `CC12CCC(C(=O)N(CC(O)Cn3c4ccc(Cl)cc4c4cc(Cl)ccc43)C1=O)C2(C)C` (stereo not drawn), for which the Inhibition in assay [1] came out at 100%; in assay [2], 99%; in assay [3], 0%.

In the case of `CC(C)C[C@@H](CNC[C@H](CC(C)C)NC(=O)OC(C)(C)C)NC(=O)OC(C)(C)C`, the results for the Inhibition in assay [1], in assay [2] and in assay [3] were 88%, 58% and 4%, respectively.

With `O=C(/C=C/c1ccc(Cl)c(Cl)c1)NCCCCCN1CCCC(CNC(=O)c2sc3ccccc3c2Cl)C1` (stereo not drawn), the Inhibition in assay [1] was 98%; in assay [2] it was 0%; in assay [3] it was 42%.

For the compound `CCN(CC)CCCN(CCCN(CC)CC)c1cc(C)nc(Nc2ccc(Cl)cc2)n1.O=C(O)C(=O)O`, the Inhibition was 100% in assay [1], 7% in assay [2] and 11% in assay [3].

On to `CCOC(=O)N1CCN(C(=O)Nc2ccc(Cl)cc2)CC1`, for which the Inhibition in assay [1] is listed as 92%; in assay [2] it was 0%; in assay [3], 4%.

For the compound `CCCc1ccc(NC(=O)c2ccc(CN3CCCN(CC4CCCCC4)CC3)cc2)cc1.O=C(O)C(F)(F)F`, the values for the Inhibition in assay [1], in assay [2] and in assay [3] were 95%, 41% and 49%, respectively.

Regarding `CCCN(c1ccc(C(F)(F)F)cc1[N+](=O)[O-])S(=O)(=O)C(c1ccccc1)c1ccc(C(F)(F)F)cc1[N+](=O)[O-]` (stereo not drawn), the values for the Inhibition in assay [1], in assay [2] and in assay [3] were 94%, 49% and 0%, respectively.

In the case of `CCc1c(C(=O)NC2CCC(N3CCC(c4ccccc4C)CC3)CC2)[nH]c2ccc(OC)cc12` (stereo not drawn), the Inhibition is recorded as 100% in assay [1], 100% in assay [2] and 78% in assay [3].

As for `CNC(=O)c1cc(NCCCNCc2ccc(Cl)c(C(F)(F)F)c2)nc2ccccc12.Cl`, the Inhibition in assay [1] amounted to 91%; in assay [2], 7%; in assay [3], 25%.

Turning to `CCOc1ccc(-c2nonc2NC(=O)c2ccccc2Cl)cc1OCC`, the Inhibition in assay [1] was 100%; in assay [2], 100%; in assay [3] it was 3%.

`COc1ccc2c(c1)nc(CNC(=N)N)n2Cc1ccc(Cl)cc1.Cl`: the Inhibition stood at 100% in assay [1], 99% in assay [2] and 12% in assay [3].

The values are drawn from ChEMBL document CHEMBL1157539, “Thousands of chemical starting points for antimalarial lead identification” (Nature, 2010).
